According to PubChem BioAssay (NCI):
About 83,000 compounds went through this panel and 20% of them were active in at least one assay; those are over-represented in the sample as a whole.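 Treatment: one concentration, 48 hours, 96-well format. Scoring: percent growth, with anything below 10 considered active.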 Values without a mark were called inactive. The source made the active and inactive calls.

test system: SN12C renal; assay: NCI-60 one-dose screen, 48 h (100 = growth as untreated, 0 = no growth, -100 = all killed); conditions: 10 µM unless noted

SMILES | growth
Cn1c(/C(C#N)=C/c2ccc3ccccc3c2)cc2ccccc21 | 33.5%
Cn1cc(-c2nc(-c3c[nH]c4ncccc34)cs2)c2cc(F)ccc21 | 51.3%
CC(=O)N1N=C(c2ccc(C)cc2)CC1c1ccc(Oc2ccc(Br)cc2)cc1 (stereo not given) | 78.5%
NC1=NN=C2N(N)C(=O)c3cnn(-c4ccccc4)c3N2c2nc(-c3ccccc3)cc(-c3ccccc3)c21 | 97%
Fc1ccc2nc(-c3cc(-c4ccc5c(c4)OCO5)n[nH]3)[nH]c2c1 | 65.2%
CN(C)c1ccc(-c2ccc(-c3ccc(C(=N)N)c(F)c3)s2)cc1 | -76.5% (active)
Cc1c(C)c2c(c(C)c1NC(=O)CCCCCCC(=O)O)CCC(C)(CCCC(C)CCCC(C)CCCC(C)C)O2 (stereo not given) | 77.5%
Cc1cc(C)nc(NC(N)=NCCc2ccccc2)n1 | 45.1%
C=C(C)[C@@H]1CC[C@]2(C(=O)O)CC[C@]3(C)[C@H](CC[C@@H]4[C@@]5(C)C/C(=C/c6ccc(OC)cc6)C(=O)C(C)(C)[C@@H]5CC[C@]43C)[C@@H]12 | 18%
COc1ccc2[nH]cc(-c3nc(-c4c[nH]c5ncccc45)cs3)c2c1 | 53.2%
CCc1ccc(-c2ccc(Nc3ccccc3)nn2)cc1S(N)(=O)=O | 88.6%
Cn1cccc1/C=C1/SC(=S)N(CCc2ccc(O)cc2)C1=O | 60%
CN1CCN(CCOc2ccc(-c3cnc4c(-c5ccccc5F)cnn4c3)cc2)CC1 | 60.7%
O=c1c(CNc2ccc(S(=O)(=O)Nc3ncccn3)cc2)coc2ccccc12 | 90.1%
Cc1ccc(-c2nc([P+](c3ccccc3)(c3ccccc3)c3ccccc3)c(N3CCOCC3)o2)cc1 | 1.43% (active)
O=C1OC(c2ccc(Cl)c(Cl)c2)=C/C1=C/c1cccc([N+](=O)[O-])c1 | 93%
COc1ccccc1-n1cnc(N)c1C(=O)c1cc(OC)c(OC)c(OC)c1 | 62.3%
COc1ccc2c(c1)C/C(=C\c1cc(-c3ccc4c(c3)OCO4)n[nH]1)C2=O | 95.2%

SMILES | growth
CN(C)CCCC1(c2ccc(F)cc2)OCc2cc(-c3ccc(C(F)(F)F)nc3)ccc21 (stereo not given) | 75.1%
O=c1c(CNc2ccc(S(=O)(=O)Nc3nccs3)cc2)coc2ccccc12 | 99.1%
Cc1ccc2c(c1)c(-c1nc(-c3c[nH]c4ncccc34)cs1)cn2C | 90.9%
CC1(C)C(=O)/C(=C\c2ccco2)C[C@]2(C)[C@H]3CC[C@@H]4[C@@H](C(=O)/C=C/c5ccco5)CC[C@@]4(C)[C@]3(C)CC[C@@H]12 | 87.2%
Cc1ccc(-c2nc([P+](c3ccccc3)(c3ccccc3)c3ccccc3)c(N3C[C@H]4C[C@H](C3)c3cccc(=O)n3C4)o2)cc1 | 95.2%
C=C(C)[C@@H]1CC[C@]2(CN)CC[C@]3(C)[C@H](CC[C@@H]4[C@@]5(C)CCC(=O)NC(C)(C)[C@@H]5CC[C@]43C)[C@@H]12 | 65.6%
Nc1c(Cl)cc(N=Nc2ccccc2)cc1Cl | 95.4%
CC(=O)O[C@H]1CC[C@]2(C)[C@H]3C(=O)C=C4[C@@H]5C[C@](C)(C(=O)N6CCCNCC6)CC[C@]5(C)CC[C@@]4(C)[C@]3(C)CC[C@H]2C1(C)C | -82.1% (active)
CCCCCC1CCCCN1C(=O)OCC (stereo not given) | 102%
Cn1cc(-c2nc(-c3c[nH]c4ncccc34)cs2)c2cc(Br)ccc21 | 87.1%
O=C(N/N=C\c1ccccc1O)C1CC1 | 93.6%
COc1ccc(OCC(CO)N2CCN(c3ccccc3)CC2)cc1 (stereo not given) | 97.2%
Cn1cc(-c2nc(-c3c[nH]c4ncccc34)cs2)c2ccccc21 | 90%
CC1(C)CC[C@]2(C(=O)Nc3ccccn3)CC[C@]3(C)C(=CC[C@@H]4[C@@]5(C)C/C(=C/c6ccncc6)C(=O)C(C)(C)[C@@H]5CC[C@]43C)[C@@H]2C1 | 34.4%
C=C(C)[C@@H]1CC[C@]2(C(=O)O)CC[C@]3(C)[C@H](CC[C@@H]4[C@@]5(C)C/C(=C/c6cccc(I)c6)C(=O)C(C)(C)[C@@H]5CC[C@]43C)[C@@H]12 | 31.1%
Oc1cccc2oc(=S)[nH]c12 | 98.6%
CC(=O)O[C@H]1CC[C@@]2(C)C(=CC[C@@H]3[C@@H]2CC[C@]2(C)C(=O)N(O)C(=O)C[C@@H]32)C1 | 97.2%
